Broadly, the AC50 is the concentration giving half of the maximal activity seen.

Results filed as inconclusive are left out. The source made the active and inactive calls. Unless noted, cut-off not given; nearly all actives show AC50 up to about 30 µM.

Assay [1] is described as follows: growth inhibition of DIPG glioma cells, dose response, cell-based, SU-DIPG-XIII, MIPE4.0, CellTiter-Glo, qHTS (AID 1347061; cut-off not given, nearly all actives have AC50 up to about 37 µM;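 further: cells exposed to compound for 48 hours before readout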). As to conditions: SU-DIPG-XIII viability, CellTiter-Glo ATP luminescence. (In ATP-based viability assays light output follows the ATP content of the culture.)
Assay [2] can be described thus: growth inhibition of DIPG glioma cells, dose response, cell-based, JHH-DIPG-1, MIPE4.0, CellTiter-Glo, qHTS (AID 1347062; cut-off not given, nearly all actives have AC50 up to about 27 µM;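 on AC50: cells exposed to compound for two days before readout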). To be noted: JHH-DIPG-1 viability, CellTiter-Glo ATP luminescence.
The nature of assay [3]: growth inhibition of DIPG glioma cells, dose response, cell-based, SU-DIPG-IV, MIPE4.0, CellTiter-Glo, qHTS (AID 1347063).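 Further: compound exposure lasted 48 hours before the viability readout.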 As to conditions: SU-DIPG-IV viability, CellTiter-Glo ATP luminescence.
Assay [4] is described as follows: SU-DIPG-VI glioma cell viability, MIPE4.0 library, CellTiter-Glo luminescence, qHTS (AID 1347066).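 Further: cells exposed to compound for 48 hours before readout.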 As to conditions: CellTiter-Glo ATP luminescence.
Assay [5] in a line: viability loss in pontine glioma line – cell-based, SU-DIPG-XXV, MIPE5.0, CellTiter-Glo, qHTS, dose response (AID 1347065; cut-off not given, nearly all actives have AC50 up to about 26 µM;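 further: cells exposed to compound for 48 hours before ATP readout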). As to conditions: CellTiter-Glo ATP luminescence.
A short description of assay [6]: JHH-DIPG-1 glioma cell viability, MIPE5.0 library, CellTiter-Glo luminescence, qHTS (AID 1347067; cut-off not given, nearly all actives have AC50 up to about 26 µM;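 further: cells exposed to compound for 48 hours before readout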). As to conditions: JHH-DIPG-1 glioma viability, CellTiter-Glo ATP luminescence.
Assay [7] in a line: SU-DIPG-XXV glioma cell viability, MIPE5.0 library, qHTS (AID 1347068; cut-off not given, nearly all actives have IC50 up to about 30 µM). Background: qHTS replaces the single test concentration by a dilution series.
The nature of assay [8]: growth inhibition of DIPG glioma cells, dose response, cell-based, SU-DIPG-XIII, MIPE5.0, CellTiter-Glo, qHTS (AID 1347064; cut-off not given, nearly all actives have AC50 up to about 23 µM). To be noted: SU-DIPG-XIII viability, CellTiter-Glo ATP luminescence.
A short description of assay [9]: sensitizers of A549 cells to miR-34 induction, primary screen, imaging, A549 dox-inducible miR-34, nuclei and caspase counts (AID 1347080;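 active means compounds whose cell count with miR-34 switched on is under 0.7 times the count with it off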). To be noted: A549 miR-34 inducible, Hoechst nuclei count, 48 h.
Assay [10] can be described thus: survival rescue of mitochondrial mutant cells in low glucose, primary screen, MELAS cybrids, Rieske KO mouse fibroblasts, CellTiter-Glo (AID 1508586;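 active means mean z-score across replicates of 1.96 or higher in either the MELAS or the Rieske mutant cell line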;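 further: z relative to plate mean and SD of compound and empty wells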).

`CC(C)(O)Cn1c(NC(=O)c2ccc(-c3cn[nH]c3)s2)nc2cc(CN3CCOCC3)ccc21`: the AC50 in assay [1] is 2.64 µM (active); in assay [2], 0.743 µM (active); in assay [3], 1.48 µM (active); in assay [4], 2.64 µM (active).
Turning to `Cc1ccnc(NS(=O)(=O)c2ccc(NC(=O)Nc3ccc(S(=O)(=O)Nc4nccc(C)n4)cc3)cc2)n1`, the call in assay [1], in [5], in [4], in assay [6] and in [7] was inactive. Besides, the AC50 in [2] was 2.64 µM (active); in assay [3] it was 14.8 µM (active).
Turning to `CO/N=C(/C(=O)N[C@@H]1C(=O)N2C(C(=O)O)=C(Cn3ccc(=N)n3CCO)CS[C@H]12)c1csc(N)n1`, the compound was classed as inactive in [1], in assay [2], in assay [3] and in [4].
Turning to `Cc1cc(-c2nnc3n2CCCCC3)c(C)n1-c1ccccc1`, the compound was called inactive in [1], in [2], in assay [3] and in assay [4].
`Cc1nc2c([nH]1)CCN(C(=O)c1ccc(NC(=O)c3ccccc3-c3ccccc3)cc1)c1ccccc1-2`: the compound was called inactive in assay [1], in assay [2], in assay [3], in [8], in assay [4] and in [6]. In addition, the call in [7] was inactive. Further, the fold change in assay [9] (stronger effect = lower value, cell number ratio, induced over uninduced) is 0.926 (inactive); in assay [9] (measured here: relative caspase fold change +Dox/-Dox), 0.734. In addition, the cell count in [9] (measured here: total cells with miR-34 induction, stronger effect = lower value) came to 8050; in assay [9] (measured here: total cells without miR-34 induction), 8690. The z-score in [10] (MELAS cybrid survival, CellTiter-Glo 48 h, stronger effect = higher value) was -0.466 (inactive); in assay [10] (Rieske KO mouse fibroblast survival, CellTiter-Glo 72 h), 0.668.
For `C=C1C[C@@]2(O)O[C@@]3(C[C@H]2C(C)C)[C@@H](C)CC[C@@H]13`, the outcome in [1], in [2], in assay [3], in [8], in [4] and in assay [7] was inactive.

For the origin of these results see PubChem BioAssay.
